Data reported in the supplement of paper PMC6555819.

tested on: VDR:RXRa (NR concentration 270 nM, RXRa partner concentration 90 nM); assay: PBM binding z-score (relative to random genomic background probes); higher = stronger binding; sequences stand for … in GC…GCGATTGACAGCGTAGAATGAAGG
Method: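 Protein-binding microarray (Agilent 4x180K custom design, double-stranded 60-nt probes: 5' GC cap, 34-nt variable region, 24-nt constant primer region; full probe sequence given). Purified or IVT nuclear receptor:RXRα heterodimers (3:1 NR:RXRα, mostly 270:90 nM) or homodimers were incubated for 1 h in PBS with 2% milk and no ligand, then detected with Alexa488 antibodies. Fluorescence from o1-orientation probes (~5 replicates averaged) was converted to z-scores against 500 random hg19 background probes. Variable regions are seed direct-repeat (DR0–DR5) sites, all their single-nucleotide variants and half-site ablations.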

Sequence	PBM binding z-score
GGAACGAGGGCAAGTTTATAGCAGAGTTTGATGG	1.32
GCGACTGGGGCATCAGCAGGTTACTATAACTTAA	0.0645
TCTAGCAGGTCAGAGGGTCACTCAAGAGGTACGG	4
CCTAATGGGCCACGAAAGGTCATTGATTCAGTGA	4.33
CGTCCAAGGACAGCAGGTCAGTGAAAGCGACGTG	-0.0699
TTACCAAGGTGAAGGTCGTTGTTCCCTCTGTAGA	1.26
TCGAGTAGGTTACCAATGGGGCATTCTGCTTTCT	-0.0796
TGAATGAGGTTATAAGATCAGGGACCGTTGCAAA	1.25
AGCATGAGGTTACCAAAGATCAGGGAAACGCTTG	1.28
CATACAGGGTCAGCTAGGCCACAGTAGGGACGGC	4.79
CACGAAAGGTCGTGCTCAGGTGAGTATACCAAAC	3.51
ACTCGGAGGACAAGGGTCAGAGCTACGCCAGTGA	1.91
CCTAATGGGCCATTCAGAGGTCATTGATCATATG	4.1
ACCTCTAGGTAACCAAGTTCAGTGAATGCCGAAC	3.96
TAGCGTAGGTCAGATCGGGCCAGTATACGCTATA	0.856
GCTCGGAGGACGAGGTCAGAGCTTTGTCCGTAGA	2.2
GTACCAAGGTGAATAGGTCGTTAATGAGTAGGCG	0.93
GCATATAGGTAATACAAGGTGAAAATCCGATTGT	0.212
GCTAGCAGGCCAGTTGGGTCACTCAATGACGGGC	-0.00125
AGAGCGAGGGCACGCTGAGTTGATAGCAGAGTAG	1.86

Sequence	PBM binding z-score
CAAACTAGGTCAGGGTCAAAGTCGGTTTGTGCCA	4.97
ATATGTAGATTATCGGGTCATTCAGTTTGCGCAT	4.87
CAAACTAGGTCGAAGGTCAAAGTCGAGCCAACCA	4.45
CCGACTGGGGCATAAGGTTACCATGAGCCAGCCC	0.177
CCTCGGAGGACATAAGGTCAGAGCTGTCCGCTTT	1.91
TCTCGGAGGACACGAAAGGTCCGAGCTCGACATC	-0.242
TAGCCTAGGTCATTCAGGGGCCAGTAGAGAAAGC	3.24
CCTACGGGGCCAAAAAGGTCATTGATGCCGATAA	5.88
TCTAGTTGGTCACGGAAGTCACACACGACGGGTA	0.891
CCTAGCAGGCCAGGGTCAGTCAAGCATTTCGCTT	0.634
CGAACTAGGTCATTGACTGGACAGTGAATAGTAA	1.68
CTCGAAAGGTCTGTTGAGGTGAGTATACGGATAA	0.221
TCGAGTAGGTTAGGGGTATTCAGAATGGCGTCGA	0.154
CCGACTGGGGCAGAATGGTTACCATACCATCCGG	-0.638
TCTGCTAGCTCAGTTGGTCAGCTAACGAGCTGCC	-0.839
GATACAGCGTCAAGGCCAGAGTACGCGTATTGAT	-0.35
ATATGTACGTTACATCCGGGTCATTCAGGCTATG	3.54
CCTAGCAGGCTAGGGTCACTCAAGCATTTCGCTT	2.72
ATCTCTAGGTCACAAGTTCAGTGAAAGAGAGGAC	4.26
ATCGAAAGGTTGACGAGGTGAGTATACACCGTTT	2.71
